Compound activity: PubChem, The Scripps Research Institute Molecular Screening Center
PLCg1 inh: inhibitors of human phospholipase C gamma1. purified PLC-gamma1, fluorogenic substrate, fluorescence. inhibition, % at 12.2 µM. AID 720700. actives 0.84% (n = 370,000). P19174; in the data active means inhibition above about 9.5%
KLK7 zymogen act: activators of human kallikrein-7 zymogen | P49862 | activation, % at 7 µM | purified proKLK7, EDANS-DABCYL substrate fluorescence; 100% is mature enzyme control, 0% vehicle | actives 0.9% (n = 370,000) | AID 652039;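 active means activation above the mean of all tested compounds plus 3 SD, computed per campaign excluding outliers beyond control limits, cut at about 13% in these data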
PLC-beta3 inh: inhibitors of human phospholipase C beta3; Q01970; AID 720704; actives 0.18% (n = 370,000); inhibition, % at 12.2 µM; Purified PLC-beta3, fluorogenic substrate, fluorescence; in the data active means inhibition above about 11%
ADAM17 inh: ADAM17 inhibition, QFRET primary screen. P78536. recombinant ADAM17, EDANS/DABCYL FRET peptide cleavage. inhibition, % at 6.95 µM. actives 0.83% (n = 370,000). AID 720648;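 active means inhibition above the mean of compounds lying between control limits plus 3 SD, set per campaign, cut at about 8.5% in these data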
Target sequence (P78536 215-824 limits assumed): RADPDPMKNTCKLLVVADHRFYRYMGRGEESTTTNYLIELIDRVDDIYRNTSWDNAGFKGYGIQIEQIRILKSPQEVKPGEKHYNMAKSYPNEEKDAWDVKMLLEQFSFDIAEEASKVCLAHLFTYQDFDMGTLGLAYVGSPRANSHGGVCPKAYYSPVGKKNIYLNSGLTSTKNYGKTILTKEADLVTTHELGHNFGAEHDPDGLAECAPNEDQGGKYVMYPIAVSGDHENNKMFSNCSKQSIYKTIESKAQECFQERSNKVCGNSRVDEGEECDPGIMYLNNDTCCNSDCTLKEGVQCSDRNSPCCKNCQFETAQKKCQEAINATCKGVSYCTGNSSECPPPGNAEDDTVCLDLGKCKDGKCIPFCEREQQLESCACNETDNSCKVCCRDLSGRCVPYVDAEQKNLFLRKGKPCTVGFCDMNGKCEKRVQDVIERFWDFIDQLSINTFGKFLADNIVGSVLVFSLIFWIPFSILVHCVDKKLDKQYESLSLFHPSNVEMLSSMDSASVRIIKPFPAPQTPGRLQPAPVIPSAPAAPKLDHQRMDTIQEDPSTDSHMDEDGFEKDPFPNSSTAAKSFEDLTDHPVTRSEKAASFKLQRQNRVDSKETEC
ADAM10 inh: ADAM10 inhibition, QFRET primary screen. actives 0.62% (n = 370,000). AID 720582. recombinant ADAM10, EDANS/DABCYL FRET peptide cleavage, 3 h. O14672. inhibition, % at 7 µM;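 active means inhibition above a per-campaign cutoff equal to the mean of compounds falling between control-based bounds plus 3 SD, cut at about 20% in these data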
proKLK7 act conf: confirmation of human kallikrein-7 zymogen activators; actives 68% (n = 3,200); purified proKLK7, EDANS-DABCYL substrate fluorescence; scaled: vehicle 0, mature enzyme 100; activation, % at 7 µM; shares compounds with KLK7 zymogen act;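 active means activation, as change over the incubation, above the mean of all tested compounds plus 3 SD, cut at about 13% in these data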
EDANS interfere: optically interferes with EDANS-DABCYL signal, flagging KLK7 hits; shares compounds with KLK7 zymogen act; EDANS-DABCYL substrate fluorescence interference, no enzyme, 4 h; solvent 0%, active enzyme control 100%; activation, % at 7 µM; actives 80% (n = 3,200); AID 686952;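 active means activation above the all-compound mean plus 3 SD, ignoring values outside control-based bounds, cut at about 4.8% in these data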;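 further: value is the 4 h activation minus the activation read at time zero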
K7 EDANS ctr: optically interferes with EDANS-DABCYL fluorescence, kallikrein-7 activator counter-screen; actives 20% (n = 250); EC50, µM; AID 720493; shares compounds with KLK7 zymogen act; EDANS-DABCYL peptide fluorescence interference, no enzyme;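 active means compounds that raise the fluorescence signal in this interference counterscreen, with EC50 at or below 10 µM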;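 further: intact quenched peptide substrate alone read at 355 nm excitation and 520 nm emission; signal is fluorescence gain from T0 to T4 after four hours at room temperature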
Hits are given with their value; - = inactive; . = no result shown. Rows were chosen to be rich in hits. Some 2.9% of all compounds tested hit in one or more screens of this group.

SMILES | PLCg1 inh | KLK7 zymogen act | PLC-beta3 inh | ADAM17 inh | ADAM10 inh | proKLK7 act conf | EDANS interfere | others
CC(C)[C@H]1COc2c3ccccc3nn21 | - | - | - | - | - | . | .
O=C1Nc2ccccc2O/C1=C\c1c(F)cccc1Cl | - | 17 | - | - | - | - | -
COCC(=O)Nc1ccc(-c2cn3cccnc3n2)cc1 | - | 25.2 | - | - | - | 62.7 | 80.8
CCc1cc(=O)oc2c3c(cc(OCC(=O)NCCC(=O)O)c12)OC(C)(C)CC3 | - | 33 | - | - | - | 76 | 82
Cc1ccc(-c2cc(-c3nnc(SCC(=O)Nc4ccccc4-c4ccccc4)n3N)[nH]n2)cc1 | - | - | - | - | - | . | .
CN(CC(O)Cn1c2ccccc2c2ccccc21)S(C)(=O)=O (stereo not drawn) | - | - | - | - | - | . | .
O=C(Nc1nccs1)c1ccc(N2CCOCC2)c([N+](=O)[O-])c1 | - | 13 | - | - | - | - | -
O=C1Nc2ccc(S(=O)(=O)NCc3ccco3)c3cccc1c23 | - | 28 | - | - | - | 40 | 37
COC(=O)[C@]12C[C@H](CC(=O)NCCCN3CCCC3=O)C(=O)N(Cc3cccc4ccccc34)C1=C[C@H](C(C)(C)C)O[C@@H]2C | - | - | - | - | - | . | .
CCCC1CCC2(CCCN2CCOC(=S)NCc2cccc(C)c2)CC1 (stereo not drawn) | - | . | - | - | - | . | .
N#Cc1nc(-c2cccs2)oc1NCCN1CCOCC1 | - | 27.8 | - | - | - | 42.5 | 39.1
CCCN1CCN(CCCNC(=O)c2cc3c(=O)[nH]c4ccc(C)cc4c3s2)CC1 | - | 21.4 | - | - | - | - | -
Cc1cccn2cc(-c3c[nH]c4ccccc34)nc12 | - | 16 | - | - | - | - | -
CC(C)C[C@H](NC(=O)c1nc[nH]c1C(=O)NC(c1ccccc1)c1ccccc1)C(=O)OC(C)(C)C | - | - | - | - | - | . | .
CSC1=C(C#N)C(=O)NC(c2ccc(Cl)cc2)S1 (stereo not drawn) | - | - | - | - | - | . | .
Cc1cccc(NC(=O)CCS(=O)(=O)c2ccc(Cl)cc2)c1 | - | - | - | - | - | . | .
Cc1cc(=O)oc2c3c(cc(OCC(=O)NCC4CCC(C(=O)O)CC4)c12)OC(C)(C)CC3 (stereo not drawn) | - | 40 | - | - | - | 76 | 77
COc1ccc(C)cc1S(=O)(=O)Nc1cccc(-c2cn3cccnc3n2)c1 | - | 18 | - | - | - | - | -
CCOC(=O)CCCNC(=O)COC(=O)c1cc2ccccc2cc1O | - | 25.0 | - | - | - | 18.8 | 19.2
COc1ccc(Br)cc1CNC(=O)c1ccc2c(c1)N(C)CCS2 | - | - | - | - | - | . | .
CCc1nc2c(OCCc3cccc(OC)c3)cccn2c1N(C)C(=O)c1cccs1 | - | - | - | - | - | . | .
Cc1ccc(S(=O)(=O)Nc2ccc3c(c2)CCC3)cc1 | - | - | - | - | - | . | .
CCN(CC)C(=O)Cn1cc(C(=O)C(=O)Nc2ccc3c(c2)OCO3)c2ccccc21 | - | 57 | - | - | - | 24 | 44
CCC1NC(=O)c2cccnc2-n2c1nc1cc(F)ccc1c2=O (stereo not drawn) | - | - | - | - | - | . | .
N#CC1=C(N)C(C#N)(C#N)[C@H](c2ccncc2)[C@H]2CN(C(=O)OCc3ccccc3)CC=C12 | - | 31 | - | - | - | 27 | 21
SMILES | PLCg1 inh | KLK7 zymogen act | PLC-beta3 inh | ADAM17 inh | ADAM10 inh | proKLK7 act conf | EDANS interfere | others
COCCN(CCOC)c1cc(C)c(C#N)c2nc3ccccc3n12 | - | 38.8 | - | - | - | 61.0 | 49.9 | K7 EDANS ctr=-
Cc1ccc(NC=C(S(=O)(=O)c2ccccc2)S(=O)(=O)c2ccccc2)cc1 | - | - | - | - | - | . | .
COc1ccc(CNC(=O)CCS(=O)(=O)c2ccc3nc(C)sc3c2)cc1 | - | - | - | - | - | . | .
Cc1cccc(N2CCN(C(=O)c3ccc4c(c3)NC(=O)C(CSCc3cccc(F)c3)N4)CC2C)c1 (stereo not drawn) | - | - | - | - | - | . | .
CCN(CC)CCCNc1cc(C)c(C#N)c2nc3ccccc3n12 | - | 68.9 | - | - | - | 38.4 | 40.4
CC(=O)Nc1cccc(Nc2cc(C)nn2C)c1 | - | - | - | - | - | . | .
OC(c1cccc(F)c1)c1ncc(-c2ccc(C(F)(F)F)cc2)[nH]1 (stereo not drawn) | - | - | - | - | - | . | .
NC(=O)c1ccc(-c2ncc(-c3ccccc3)o2)cc1 | - | 69 | - | - | - | 59 | 62
COc1cccc(CNC(=O)[C@@H]2CCCN2C(=O)[C@H]2CCCCN2C(=O)c2cccc(OC)c2)c1 | - | - | - | - | - | . | .
Cc1sc2ncnc(N3CCC(C(=O)Nc4cc(C(F)(F)F)ccc4OCC(F)(F)F)CC3)c2c1C | - | - | - | - | - | . | .
CCN(CC(=O)Nc1cccc(S(=O)(=O)N2CCCC2)c1)CC(=O)Nc1ccccc1OC | - | - | - | - | - | . | .
COc1cccc(Nc2ccc(C(=O)O)cc2N)c1 | - | 30.3 | - | - | - | - | -
Cc1cc(=O)oc2c(O)c(O)ccc12 | - | - | - | - | - | . | .
O=c1[nH]cnc2nc(-c3ccccc3)c(-c3ccccc3)nc12 | - | 28.8 | - | - | - | 29.0 | 30.3
Cc1cccc(NC(=O)c2cc3c(=O)n4ccccc4nc3s2)c1 | - | - | - | - | - | . | .
CSc1nc2[nH]c3c(c2c2nncn12)CC(C)(C)OC3 | - | - | - | - | - | . | .
CCOC(=O)c1nc2nc(-c3cccs3)cc(C(F)(F)F)n2n1 | - | 61.6 | - | - | - | 65.1 | 61.5
C[C@H](O)[C@@H]1C(=O)N2CCc3c([nH]c4ccccc34)[C@@H]2C[C@@H]1N(C)Cc1ccc2c(c1)OCO2 | - | 26 | - | - | - | - | -
C[C@@H]1CN([C@H](C)CO)C(=O)CCCn2cc(nn2)CO[C@H]1CN(C)S(=O)(=O)c1ccc(Oc2ccccc2)cc1 | - | - | - | - | - | . | .
CCOc1ccc(S(=O)(=O)n2c(C)nc3ccccc32)cc1 | - | - | - | - | - | . | .
COc1ccccc1/C=C/C=N/NC(=O)CCn1nnc2ccccc21 | - | - | - | - | - | . | .
O=C(C1CCCCC1)n1ccc2ccc(-c3ccc4ccn(Cc5ccccc5)c4c3)cc21 | - | - | - | - | - | . | .
COc1ccc2nc(-c3ccc(Cl)cc3)cc(C(=O)O)c2c1 | - | 25.3 | - | - | - | 27.1 | 43.7
Cc1nc2nc(N)nc(OCc3ccccc3)c2nc1C | - | 59 | - | - | - | 75 | 80
CN(C)C(=O)COc1ccc2cc(-c3ccccc3)c(=O)oc2c1 | - | 33.2 | - | - | - | 66.2 | 73.5
